# Sampled rows, rich in hits. Any-hit rate of the full collection: about 18%.
# LDHA inh = inhibitors of human lactate dehydrogenase A; P00338; purified LDHA, NADH/diaphorase-resazurin fluorescence; active compounds read low; activity change, % (values are at about 110 or 230 µM); 480,000 compounds, 0.15% hits; AID 1347041; in the data active means activity change below about -30%; inconclusive means mostly about -25% to -30%;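 further: plate controls were DMSO wells for no effect and wells without enzyme for full effect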
#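 Human LDH5 (2 nM) was incubated with 0.06 mM NADH and 0.2 mM pyruvate for 5 min at room temperature in Tris pH 7.4. Remaining NADH was coupled through diaphorase/resazurin, and resorufin fluorescence was read at 0 and 20 min.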
# IL-1B inflam inh = blocks inflammasome-driven IL-1 beta release | AID 743279 | activity change, % at 57.5 µM | THP-1 LPS/ATP IL-1B secretion, AlphaLISA, 16 h; active compounds read low | 360,000 compounds, 4.7% hits; in the data active means activity change below about -50%; inconclusive means mostly about -30% to -49%
#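 Secreted IL-1B measured by AlphaLISA bead assay after 16 h compound exposure of THP-1 cells; compounds (final up to 57.5 uM) added 1 h before LPS (250 ng/mL) and ATP (1.25 mM) stimulation; lower signal means less secretion.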
# TDP1 cell CPT = DT40-hTDP1 cell growth loss with CPT | chicken DT40 Tdp1-/-;hTDP1 cells + 20 nM CPT, ATP luminescence, 48 h | Potency, µM (series often up to 46.2 µM), for the others: at the highest dose activity change, negative = growth inhibition, usual class: inhibitors | 420,000 compounds, 12% hits | AID 686979; further: potency means the concentration at half of the fitted maximal effect; nearly all actives have a fitted effect of over 55% in size
#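 Chicken DT40 Tdp1-/- cells stably complemented with human TDP1 were seeded at 400 cells/well in medium containing 20 nM camptothecin, exposed to pin-transferred compounds, and grown at 37 °C for at least 48 hr. Viability was read as ATP luminescence.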
# RORgamma inh = inhibitors of mouse ROR gamma transcriptional activity; P51450; AID 2551; Potency, µM (highest dose often 53.6 µM), for the others: at the highest dose activity change, negative = inhibition, hits mostly inhibitors; Drosophila S2 Gal4-RORgamma UAS-luciferase reporter, 20 h; 310,000 compounds, 5.4% hits; further: potency means the concentration at half of the fitted maximal effect; nearly all actives have a fitted effect of over 60% in size
# Target sequence (P51450 whole entry, looked up, the tested form may be a part): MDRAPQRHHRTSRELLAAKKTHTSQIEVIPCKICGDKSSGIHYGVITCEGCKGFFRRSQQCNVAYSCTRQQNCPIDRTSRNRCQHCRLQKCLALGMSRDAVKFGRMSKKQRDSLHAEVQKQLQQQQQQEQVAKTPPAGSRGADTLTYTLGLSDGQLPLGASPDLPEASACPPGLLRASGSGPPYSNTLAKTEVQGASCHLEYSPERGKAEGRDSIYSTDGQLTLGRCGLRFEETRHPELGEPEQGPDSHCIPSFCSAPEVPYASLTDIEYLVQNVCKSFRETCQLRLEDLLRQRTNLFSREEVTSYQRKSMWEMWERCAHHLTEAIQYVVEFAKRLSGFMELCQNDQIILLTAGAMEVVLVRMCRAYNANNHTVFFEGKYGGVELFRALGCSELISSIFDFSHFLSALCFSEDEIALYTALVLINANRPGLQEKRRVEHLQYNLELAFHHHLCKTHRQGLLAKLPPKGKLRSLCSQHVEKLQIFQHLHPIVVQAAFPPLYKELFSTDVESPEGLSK
#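 ROR gamma transcriptional activity was tracked as Gal4-UAS luciferase output in stably transfected Drosophila Schneider cells, with compound added 1 hr before 700 uM copper sulfate induction and a 20 hr ambient-temperature incubation.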
# DT40 TDP1 no CPT = qHTS for Inhibitors of human tyrosyl-DNA phosphodiesterase 1 (TDP1): qHTS in cells in absence of CPT | DT40 Tdp1-/- hTDP1 cells, no CPT, ATP luminescence, 48 h | Potency, µM (series often up to 46.2 µM), for the others: at the top dose activity change, negative = growth inhibition, most hits filed as inhibitors | 420,000 compounds, 15% hits | AID 686978, 2013; further: potency means the concentration at half of the fitted maximal effect; nearly all actives have a fitted effect of over 55% in size
#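 Luminescent ATP content (CellTiter-Glo) served as the growth readout. Knockout chicken DT40 cells expressing human TDP1 were exposed to compounds without camptothecin for a minimum 48 hr at 37 °C.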
# VP16 counter = counter-screen for ROR gamma inhibitors: Gal4-VP16 reporter. Drosophila S2 Gal4-VP16 UAS-luciferase, luminescence, 20 h. 310,000 compounds, 3.5% hits. Potency, µM (top dose mostly 53.6 µM), for inactives: top-dose activity, negative = inhibition, hits mostly inhibitors;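 further: Gal4-VP16 expression switched on by copper sulfate through the metallothionein promoter; potency means the concentration at half of the fitted maximal effect; nearly all actives have a fitted effect of over 50% in size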
# * marks the source's active call; other numbers are inactive results; ? = inconclusive; . = not tested or not shown. Unless noted, the call rests on the fitted dose curve; in most records, active means well fitted curve in the direction sought with a large enough effect; inconclusive means small, poorly fitted or top-dose-only effect, or another doubt; inactive means no such curve, though single readings can be large; an effect the other way counts as inactive or inconclusive. Unless noted, on the % scale 0 is the no-effect control and ±100 the full control effect.
SMILES,LDHA inh,IL-1B inflam inh,TDP1 cell CPT,RORgamma inh,DT40 TDP1 no CPT,VP16 counter
CCN(CC)S(=O)(=O)c1ccc(N2CCOCC2)c(NC(=O)COc2ccccc2C#N)c1,2,4,?,13%,3%,6%
CC1CCN(c2nc3ccc(C(=O)NCc4ccc(Cl)cc4)cc3s2)CC1,1,.,?,.,?,.
Cc1ccc(S(=O)(=O)N2CCCN(c3nnnn3-c3ccccc3)CC2)cc1,-1,.,.,.,.,.
O=C(/C=C/c1ccc(-c2cccc([N+](=O)[O-])c2)o1)N1CCOCC1,-3,-1,16µM*,22%,18µM*,2%
Cc1ccc(NC(=O)/C=C/c2ccc(S(=O)(=O)N3CCOCC3)cc2)cc1S(=O)(=O)N(C)C,3,-5,?,.,15µM*,.
Cc1ccccc1N(C(=O)Cn1nnc(-c2cccs2)n1)C(C(=O)NCCC(C)C)c1ccco1 (stereo not given),-9,-51*,?,33%,?,2%
CCOC(=O)c1ccc(NC(=O)c2oc3ccc4c(c3c2C)C(=O)CC(C)(CC)O4)cc1 (stereo not given),-6,.,?,.,21µM*,.
CCOC(=O)c1ccc(NC(=O)CSc2nccn2-c2cc(C)cc(C)c2)cc1,-1,.,23µM*,.,18µM*,.
CC(C)C[C@H]1CNC(=O)C(=O)N1C[C@H]1CCCN1C[C@H](CC(C)C)N1C[C@H](CC(C)C)N(CCc2ccccc2)C(=O)C1=O,-4,-75*,?,.,?,.
O=C(NCCNCCO)c1nc2ccccc2c(=O)[nH]1,-7,.,.,.,.,.
CCOC(=O)c1ccc(NC(=O)c2cccc(C)c2[N+](=O)[O-])cc1,-7,0,2%,6%,-20%,-4%
CCOc1cc(CN2CCCCCC2c2cccc(F)c2)ccc1OCC(N)=O (stereo not given),7,.,.,.,.,.
CN(C(=S)Nc1ccc(SC(F)F)cc1)c1ccc(O)cc1,31,-54*,?,15%,?,?
CCn1c(CSCc2ccc(F)cc2)nnc1SCC(=O)N1CCN(c2ccccc2)CC1,-4,?,?,-24%,23µM*,-2%
CCC(C)NC(=O)C1c2ccccc2C(=O)N(c2ccc(OC)cc2)C1c1ccc(OC)cc1 (stereo not given),-2,38,?,-9%,21µM*,7%
CCC(=O)c1c(N)cc(C)oc1=O,-3,.,.,.,.,.
Cc1cccc(C2CCCN2C(=O)Nc2ccc(C)c(C)c2)c1 (stereo not given),1,.,.,.,.,.
Cc1cccc(C(=O)NNC(=O)c2ccc(Br)cc2)c1,-1,-12,-9%,1%,-19%,2%
COc1ccc(NC(=O)CCS(=O)(=O)c2ccc(Br)s2)cc1,-8,27,?,24%,?,23%
CC(C)(C)OC(=O)CNC(=O)c1nc[nH]c1C(=O)NCc1ccc(CNC(=O)OC(C)(C)C)cc1,-1,4,18µM*,?,15µM*,?
CCOc1cc(C2N=C(N)Nc3nc4ccccc4n32)cc(Cl)c1O (stereo not given),0,.,.,.,.,.
Cc1cc(C)c(NC(=O)CNC(=O)c2nccnc2N)c(C)c1,9,.,.,.,.,.
CC(C)Oc1ccc(C(=O)NCC(c2ccc(N(C)C)cc2)N2CCc3ccccc32)cc1 (stereo not given),2,.,9.2µM*,.,21µM*,.
N/C(=N\c1nc2ccccc2o1)NC(=O)c1ccccc1F,-7,6,-1%,2.5µM*,?,7.9µM*
O=C(NCc1ccccc1F)c1cc2ccccn2n1,-7,.,-17%,.,?,.
CC(=O)c1ccc(N2CCN(Cc3cc(=O)n4c(-c5ccccc5)csc4n3)CC2)cc1,-3,31,?,.,21µM*,.
